Source: PubChem BioAssay (NCATS)
Results filed as inconclusive are left out. Activity calls are given as the source filed them. Calls follow the shape of the dose curve; as a rule, active = well fitted cell-killing curve with a large enough effect; inconclusive = small, poorly fitted or top-dose-only effect, or effect the other way; inactive = flat fitted curve, though single readings scatter.

What was measured:
Experiment in all cases: Primary qHTS to identify gynecologic anti-cancer compounds using libraries of approved drugs and bioactive compounds (AID 1345084); also: nearly all actives have a fitted effect of over 55% in size
CAOV3 = details: Gynecologic cancer cell panel viability, ATPlite luminescence, 48 h; series mostly up to 57.5 µM
Summary of the method: (§1)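 Cytotoxicity screen measuring ATP content by luciferase luminescence. Each compound is applied at five concentrations for 48 h at 37 C with 5% CO2.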

CASKI = details: Gynecologic cancer cell panel viability, ATPlite luminescence, 48 h; series mostly up to 57.5 µM
Summary of the method: as §1

Es-2 = details: Gynecologic cancer cell panel viability, ATPlite luminescence, 48 h; series mostly up to 57.5 µM
Summary of the method: as §1

HeLa = details: Gynecologic cancer cell panel viability, ATPlite luminescence, 48 h; series mostly up to 57.5 µM
Summary of the method: as §1

Hek293T = details: Gynecologic cancer cell panel viability, ATPlite luminescence, 48 h, control line for the selectivity index; series mostly up to 57.5 µM
Summary of the method: as §1

JEG-3 = details: Gynecologic cancer cell panel viability, ATPlite luminescence, 48 h; series mostly up to 57.5 µM
Summary of the method: as §1

OV90 = details: Gynecologic cancer cell panel viability, ATPlite luminescence, 48 h; series mostly up to 57.5 µM
Summary of the method: as §1

PA-1 = details: Gynecologic cancer cell panel viability, ATPlite luminescence, 48 h; series mostly up to 57.5 µM
Summary of the method: as §1

SKOV3 = details: Gynecologic cancer cell panel viability, ATPlite luminescence, 48 h; series mostly up to 57.5 µM
Summary of the method: as §1

Tov-21-G = details: Gynecologic cancer cell panel viability, ATPlite luminescence, 48 h; series mostly up to 57.5 µM
Summary of the method: as §1

Tov112D = details: Gynecologic cancer cell panel viability, ATPlite luminescence, 48 h; series mostly up to 57.5 µM
Summary of the method: as §1
% is scaled to controls: 0 for no effect and ±100 for the full control effect.

O=C(O)c1n[nH]c2c1C[C@H]1C[C@@H]21
inactive: Potency (CAOV3) | Potency (CASKI) | Potency (Es-2) | Potency (HeLa) | Potency (Hek293T) | Potency (JEG-3) | Potency (OV90) | Potency (PA-1) | Potency (SKOV3) | Potency (Tov-21-G) | Potency (Tov112D)

CC1OC(OC2C(O)C(C(=O)O)OC(OC3CCC4(C)C(CCC5(C)C4C=CC4=C6CC(C)(C)CC(O)C6(C)CCC45C)C3(C)C)C2OC2OCC(O)C(O)C2O)C(O)C(O)C1O (stereo not drawn)
inactive: activity change, negative = cytotoxicity (CAOV3) 25.6% [at 11.6 µM] | activity change, negative = cytotoxicity (CASKI) 17.4% [at 11.6 µM] | activity change, negative = cytotoxicity (Es-2) -1.97% [at 11.6 µM] | activity change, negative = cytotoxicity (HeLa) -2.13% [at 11.6 µM] | activity change, negative = cytotoxicity (Hek293T) -1.86% [at 11.6 µM] | activity change, negative = cytotoxicity (JEG-3) 0.12% [at 11.6 µM] | activity change, negative = cytotoxicity (OV90) 1.31% [at 11.6 µM] | activity change, negative = cytotoxicity (PA-1) 8.55% [at 11.6 µM] | activity change, negative = cytotoxicity (SKOV3) 1.68% [at 11.6 µM] | activity change, negative = cytotoxicity (Tov-21-G) 7.57% [at 11.6 µM] | activity change, negative = cytotoxicity (Tov112D) 16.2% [at 11.6 µM]

Cn1ccnc1CCOC(c1cc2nccc(C(=O)O)c2[nH]1)c1ccccc1Cl (stereo not drawn)
inactive: Potency (CAOV3) | Potency (CASKI) | Potency (Es-2) | Potency (HeLa) | Potency (Hek293T) | Potency (JEG-3) | Potency (OV90) | Potency (PA-1) | Potency (SKOV3) | Potency (Tov-21-G) | Potency (Tov112D)

CC(=O)O[C@@H]1[C@H]2[C@@H](OC(=O)c3ccccc3)[C@@H](C)C[C@]2(O)[C@H](OC(C)=O)[C@@]2(C)[C@@H]3CC(C)(C)C(=O)[C@]3(OC(C)=O)C[C@@]12C
inactive: Potency (CAOV3) | Potency (CASKI) | Potency (Es-2) | Potency (HeLa) | Potency (Hek293T) | Potency (JEG-3) | Potency (OV90) | Potency (PA-1) | Potency (SKOV3) | Potency (Tov-21-G) | Potency (Tov112D)

OCC1=CC[C@@H]2C=CO[C@@H](O[C@@H]3O[C@H](CO)[C@@H](O)[C@H](O)[C@H]3O)[C@H]12
inactive: Potency (CAOV3) | Potency (CASKI) | Potency (Es-2) | Potency (HeLa) | Potency (Hek293T) | Potency (JEG-3) | Potency (OV90) | Potency (PA-1) | Potency (SKOV3) | Potency (Tov-21-G) | Potency (Tov112D)

CC1(C)CC2C3=CCC4C5(C)CCC(OC6OC(C(=O)O)C(O)C(O)C6OC6OC(CO)C(O)C(O)C6OC6OC(CO)C(O)C(O)C6O)C(C)(CO)C5CCC4(C)C3(C)CCC2(C)C(OC2OCC(O)C(OC3OC(CO)C(O)C(O)C3O)C2O)C1O (stereo not drawn)
inactive: activity change, negative = cytotoxicity (CAOV3) 13.1% [at 6.55 µM] | activity change, negative = cytotoxicity (CASKI) 6.12% [at 6.55 µM] | activity change, negative = cytotoxicity (Es-2) 1.46% [at 6.55 µM] | activity change, negative = cytotoxicity (HeLa) -0.393% [at 6.55 µM] | activity change, negative = cytotoxicity (Hek293T) 8.01% [at 6.55 µM] | activity change, negative = cytotoxicity (JEG-3) 6.32% [at 6.55 µM] | activity change, negative = cytotoxicity (OV90) -9.75% [at 6.55 µM] | activity change, negative = cytotoxicity (PA-1) 5.88% [at 6.55 µM] | activity change, negative = cytotoxicity (SKOV3) 16.1% [at 6.55 µM] | activity change, negative = cytotoxicity (Tov-21-G) -0.438% [at 6.55 µM] | activity change, negative = cytotoxicity (Tov112D) 1.06% [at 6.55 µM]

O=c1c2cccnc2n(-c2cccc([N+](=O)[O-])c2)c(=O)n1Cc1ccncc1
inactive: Potency (CAOV3) | Potency (CASKI) | Potency (Es-2) | Potency (HeLa) | Potency (Hek293T) | Potency (JEG-3) | Potency (OV90) | Potency (PA-1) | Potency (SKOV3) | Potency (Tov-21-G) | Potency (Tov112D)

C=CC(C)(C)C1(CC2NC(=O)C3CCCN3C2=O)C(=O)Nc2cc3c(cc21)C=CC(C)(C)O3 (stereo not drawn)
inactive: Potency (CAOV3) | Potency (CASKI) | Potency (Es-2) | Potency (HeLa) | Potency (Hek293T) | Potency (JEG-3) | Potency (OV90) | Potency (PA-1) | Potency (SKOV3) | Potency (Tov-21-G) | Potency (Tov112D)

O=C(/C=C/c1ccc(O)c(O)c1)OCc1ccccc1O[C@@H]1O[C@H](CO)[C@@H](O)[C@H](O)[C@H]1O
inactive: Potency (CAOV3) | Potency (CASKI) | Potency (Es-2) | Potency (HeLa) | Potency (Hek293T) | Potency (JEG-3) | Potency (OV90) | Potency (PA-1) | Potency (SKOV3) | Potency (Tov-21-G) | Potency (Tov112D)

C/C1=C\C[C@H](O[C@@H]2O[C@H](CO)[C@@H](O)[C@H](O)[C@H]2O)/C(C)=C/[C@H]2OC(=O)[C@H](C)[C@@H]2CC1
inactive: Potency (CAOV3) | Potency (CASKI) | Potency (Es-2) | Potency (HeLa) | Potency (Hek293T) | Potency (JEG-3) | Potency (OV90) | Potency (PA-1) | Potency (SKOV3) | Potency (Tov-21-G) | Potency (Tov112D)

CC[C@H](C)/C=C(C)/C=C/C(=O)Cc1cc(O)c(C)c(O)c1C=O
inactive: Potency (CAOV3) | Potency (CASKI) | Potency (Es-2) | Potency (HeLa) | Potency (Hek293T) | Potency (JEG-3) | Potency (OV90) | Potency (PA-1) | Potency (SKOV3) | Potency (Tov-21-G) | Potency (Tov112D)

CC(=O)OC1C=C(C(=O)O)C2(CO)CCC(C)C(C)(CCc3ccoc3)C2C1 (stereo not drawn)
inactive: Potency (CAOV3) | Potency (CASKI) | Potency (Es-2) | Potency (HeLa) | Potency (Hek293T) | Potency (JEG-3) | Potency (OV90) | Potency (PA-1) | Potency (SKOV3) | Potency (Tov-21-G) | Potency (Tov112D)

C[C@@H]1O[C@@H](O[C@H]2[C@H](O[C@H]3[C@H](O[C@H]4CC[C@@]5(CO)C(CC[C@]6(C)C5CC=C5C7CC(C)(C)C[C@@H](O)[C@]7(C)CC[C@]56C)C4(C)C)O[C@H](C(=O)O)[C@@H](O)[C@@H]3O)OC[C@@H](O)[C@@H]2O)[C@H](O)[C@H](O)[C@H]1O (stereo partly drawn)
inactive: activity change, negative = cytotoxicity (CAOV3) 7.01% [at 11.6 µM] | activity change, negative = cytotoxicity (CASKI) 6.9% [at 11.6 µM] | activity change, negative = cytotoxicity (Es-2) -4.17% [at 11.6 µM] | activity change, negative = cytotoxicity (HeLa) -12.2% [at 11.6 µM] | activity change, negative = cytotoxicity (Hek293T) -3.07% [at 11.6 µM] | activity change, negative = cytotoxicity (JEG-3) -1.11% [at 11.6 µM] | activity change, negative = cytotoxicity (OV90) -1.83% [at 11.6 µM] | activity change, negative = cytotoxicity (PA-1) 6.18% [at 11.6 µM] | activity change, negative = cytotoxicity (SKOV3) 0.621% [at 11.6 µM] | activity change, negative = cytotoxicity (Tov-21-G) 0.307% [at 11.6 µM] | activity change, negative = cytotoxicity (Tov112D) -0.127% [at 11.6 µM]
